Structures are written as SMILES. In all, about 1,900 compounds went through this assay and about 250 (13%) were called active. Inconclusive results (about 4%) are left out.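 The calls were made as follows: active = fitted curve reaches 40% rescue activity at or below the top valid dose, in every test run; inconclusive = test runs disagree, some active and some inactive; inactive = every run misses the threshold or moves the wrong way.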 Only a sample is shown. Results with a measured potency or affinity are listed apart.

This assay can be described thus: suppressors of statin myotoxicity in myotubes, dose response, cell-based, C2C12 myotubes, ATP luminescence, cherry pick (AID 624405).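 Also: myotubes are challenged with simvastatin at 10 µM to lower ATP.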 The note with it: C2C12 myotubes + simvastatin, 48 h, scaled: DMSO wells 0, geranylgeraniol wells 100; series mostly up to 19.5 µM.
Take `CCN(CC)c1ncnc2c1cnn2Cc1ccc(Cl)cc1`: the result was inactive. In the case of `CC(C)CNc1ncnc2c1cnn2Cc1ccc(Cl)cc1`, the result was inactive. The entry for `Clc1ccc(Cn2ncc3c(N4CCOCC4)ncnc32)cc1` is “inactive”; for `CCC(C)Nc1ncnc2c1cnn2Cc1ccc(Cl)cc1` (configuration not stated) it is “inactive”. With `Cc1ccc(Cn2ncc3c(NCCCN(C)C)ncnc32)cc1`, the result was inactive. The entry for `Cc1ccc(Cn2ncc3c(N4CCCC4)ncnc32)cc1` is “inactive”; for `COc1ccccc1N1CCN(C(=O)c2cc(-c3ccc(F)cc3)[nH]c2C)CC1` it is “inactive”; for `COc1cc(C)c(S(=O)(=O)n2ccc(C)n2)cc1C` it is “inactive”. For `C[C@@H]1CN([C@@H](C)CO)C(=O)c2cc(C3=CCCCC3)cnc2O[C@H]1CN(C)Cc1ccccc1F`, the outcome was inactive. With `CC(=O)Nc1sc2c(c1C#N)CCC(C)C2` (configuration not stated), the outcome was inactive. On to `Cc1noc(C)c1NC(=O)Nc1ccc2c(c1)CC(=O)N([C@H](C)CO)C[C@H](C)[C@@H](CN(C)Cc1ccc(Oc3ccccc3)cc1)O2`, for which the outcome was inactive.

On to `C[C@H]1CCCCO[C@H](CN(C)S(=O)(=O)c2cccs2)[C@@H](C)CN([C@@H](C)CO)C(=O)c2cc(NC(=O)Nc3ccc(F)cc3)ccc2O1`, for which the result was inactive. On to `C[C@H](CO)N1C[C@H](C)[C@H](CN(C)Cc2ccc(Oc3ccccc3)cc2)Oc2ccc(NC(=O)Nc3ccc(C(F)(F)F)cc3)cc2CC1=O`, for which the outcome was inactive. As for `C[C@H](CO)N1C[C@H](C)[C@@H](CN(C)Cc2ccc(-c3ccccc3)cc2)Oc2ccc(NC(=O)c3ccncc3)cc2CC1=O`, the outcome was inactive. Regarding `Cc1c(Cl)cccc1NC(=O)CNC(=O)Cc1n[nH]c(=O)c2ccccc12`, the outcome was inactive. Take `C[C@@H]1CCCCO[C@@H](CN(C)C(=O)Nc2cccc3ccccc23)[C@H](C)CN([C@H](C)CO)C(=O)c2cc(NS(=O)(=O)c3ccc(Cl)cc3)ccc2O1`: the outcome was inactive. The entry for `N#Cc1nc(-c2ccco2)oc1NCCCn1ccnc1` is “inactive”; for `O=C(Nc1ccc(S(=O)(=O)N2CCCCCC2)cc1)c1ccco1` it is “inactive”. Consider `N#Cc1nc(COc2ccccc2)oc1N1CCOCC1`, for which the result was inactive. The entry for `CCCOc1cc(C)c(Cl)cc1S(=O)(=O)N(CC)CC` is “inactive”; for `Cc1ccc(S(=O)(=O)Nc2ccc3c(c2)C(=O)N([C@@H](C)CO)C[C@@H](C)[C@H](CN(C)Cc2ccc(Cl)c(Cl)c2)O3)cc1` it is “inactive”. The entry for `C[C@@H]1CCCCO[C@H](CN(C)C(=O)Nc2ccc(F)cc2)[C@H](C)CN([C@@H](C)CO)C(=O)c2cc(NC(=O)Cc3ccccc3)ccc2O1` is “inactive”. As for `CC(C)c1ccc(CNc2nc3nc4c(c(=O)n3[nH]2)CCC4)cc1`, the result was inactive. As for `Cc1ccc(S(=O)(=O)Nc2ccc3c(c2)CC(=O)N([C@@H](C)CO)C[C@H](C)[C@@H](CN(C)S(=O)(=O)c2cccs2)O3)cc1`, the result was inactive. For `CN(CC(=O)NCc1ccco1)CC(=O)Nc1ccc(F)c(F)c1F`, the outcome was inactive. Consider `COc1cc(NC(=O)COC(=O)c2cc(S(=O)(=O)N3CCOCC3)ccc2F)cc(OC)c1`, for which the outcome was inactive. For the molecule `COc1cc2c(C(=O)NCCCN3CCN(c4cccc(Cl)c4)CC3)cn(C)c(=O)c2cc1OC`, the result was inactive.

Take `COc1ccc(S(=O)(=O)Nc2ccc3c(c2)C(=O)N([C@@H](C)CO)C[C@@H](C)[C@H](CN(C)C(=O)Nc2cccc4ccccc24)OCCCC[C@@H](C)O3)cc1`: the outcome was inactive. Regarding `Cc1csc(SCC(=O)Nc2cccc(S(=O)(=O)N3CCCC3)c2)n1`, the result was inactive.

Turning to `COc1cccc(NC(=O)CSc2nc(C)cs2)c1`, the result was inactive. Turning to `COc1ccc(S(=O)(=O)Nc2cccc3c2O[C@H](CN(C)C(=O)Nc2ccc(C(F)(F)F)cc2)[C@H](C)CN([C@H](C)CO)C3=O)cc1`, the outcome was inactive. For `C[C@H](CO)N1C[C@H](C)[C@H](CN(C)Cc2ccc(Oc3ccccc3)cc2)Oc2ccc(NC(=O)Nc3ccc(F)cc3)cc2CC1=O`, the outcome was inactive.

Take `C[C@@H]1CN([C@@H](C)CO)C(=O)c2cc(C#Cc3ccccc3F)cnc2O[C@H]1CN(C)S(=O)(=O)c1ccccc1F`: the result was inactive. Turning to `CCN(CC)CC(=O)n1c2c(c3ccccc31)CCCC2`, the result was inactive.

With `Clc1ccc(Cn2ncc3c(NCc4ccccc4)ncnc32)cc1`, the outcome was inactive. As to `O=C(Nc1ccc(S(=O)(=O)N2CCC(C(=O)NC3CCCCC3)CC2)cc1)c1ccco1`, the outcome was inactive. In the case of `Nc1ccc2c(S(=O)(=O)O)cccc2c1S(=O)(=O)O`, the outcome was inactive. For `O=C(Cn1nnc(-c2ccncc2)n1)N(C1CCCCC1)C1CCCCC1`, the result was inactive. Regarding `COCCn1nnnc1CN(CCc1ccc(OC)c(OC)c1)Cc1cc2ccc(C)cc2[nH]c1=O`, the result was inactive. The entry for `COc1ccc(NC(=O)Nc2ccc3c(c2)CC(=O)N([C@@H](C)CO)C[C@@H](C)[C@H](CN(C)C(=O)Nc2cccc4ccccc24)O3)cc1` is “inactive”; for `O=C(CCC1COc2ccccc2O1)Nc1ccccn1` (configuration not stated) it is “inactive”. Take `C[C@@H]1CCCCO[C@@H](CN(C)S(=O)(=O)c2ccc(Cl)cc2)[C@@H](C)CN([C@@H](C)CO)C(=O)c2cc(NS(C)(=O)=O)ccc2O1`: the result was inactive.

As to `C[C@@H]1CCCCO[C@@H](CN(C)S(=O)(=O)c2ccc(Cl)cc2)[C@@H](C)CN([C@H](C)CO)C(=O)c2cc(NS(C)(=O)=O)ccc2O1`, the result was inactive. As for `CCC(=O)c1ccc(OCC(=O)O)cc1`, the outcome was inactive. As to `COc1cc(OC)cc(-c2nc3nc(C)c(CCC(=O)O)c(C)n3n2)c1`, the result was inactive. As to `O=C(CSc1nnc2ccccn12)NNC(=O)c1cccc(Cl)c1`, the result was inactive.

For `COC(=O)c1ccc(CSc2nc3c(cnn3-c3ccc(C)c(C)c3)c(=O)[nH]2)o1`, the outcome was inactive. Consider `COc1ccc(S(=O)(=O)Nc2ccc3c(c2)C(=O)N([C@H](C)CO)C[C@H](C)[C@@H](CN(C)S(=O)(=O)c2ccc(F)cc2)OCCCC[C@H](C)O3)cc1`, for which the result was inactive. As to `COc1ccc(CC(=O)Nc2cc(C)on2)cc1`, the outcome was inactive. Consider `C[C@@H]1CCCCO[C@H](CN(C)C(=O)Cc2ccccc2)[C@@H](C)CN([C@@H](C)CO)C(=O)c2cc(NS(=O)(=O)c3cn(C)cn3)ccc2O1`, for which the outcome was inactive. On to `O=S(=O)(c1ccccc1C(F)(F)F)N1CCN(S(=O)(=O)c2ccccc2C(F)(F)F)CC1`, for which the outcome was inactive. The entry for `CN1C(=O)c2cc(NC(=O)c3cnccn3)ccc2OC[C@H]2O[C@H](CC(=O)NCC3CCCCC3)CC[C@H]21` is “inactive”.

The values are drawn from PubChem BioAssay AID624405 (Broad Institute, 2012).
